Assay [1] in a line: qHTS assay for small molecules that induce genotoxicity in human embryonic kidney cells expressing luciferase-tagged ATAD5 (AID 651632). Note: nearly all actives have a fitted effect of over 15% in size. An outline of the steps:
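ATAD5-luc HEK293T, 2,000 cells/well; cpd or DMSO pin-transferred; 16 hr, 37C/5% CO2; Amplite 30 min RT; luminescence.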
Background: In qHTS, concentration-response curves come from the screen itself.

Assay [2] is described as follows: qHTS assay for small molecules that induce genotoxicity in human embryonic kidney cells expressing luciferase-tagged ATAD5 - cell viability (AID 651634; calls by dose curve; note: nearly all actives have a fitted effect of over 25% in size). The gist of the method:
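Fluorescence from CellTiter-Fluor, reporting protease activity within live cells, served as the viability read-out. HEK293T cells carrying luciferase-tagged ATAD5 had been treated with compound for 15.5 hr at 37C.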

Assay [3] in a line: qHTS assay for small molecule disruptors of the mitochondrial membrane potential - cell viability (AID 720634; calls by dose curve; note: nearly all actives have a fitted effect of over 20% in size; note: potency is the fitted concentration of half-maximal effect). An outline of the steps: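 Cells: HepG2, 2,000/well, attached overnight. Compound 1 hr, 37 C/5% CO2. +m-MPI dye, +CellTiter-Glo 30 min RT. Readout: luminescence (ATP).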
Assay [4] is described as follows: qHTS assay to test for compound auto fluorescence at 590 nm (red) in HepG2 cells (AID 720674). An outline of the steps: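 HepG2 cells, 2,000 per well in MEM with 10% FBS, attached overnight at 37 C, then got 23 nL compound or DMSO. After 1 hr at 37 C, 5% CO2, red fluorescence was read at 540/590 nm against Rose Bengal sodium as reference.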
Assay [5] can be described thus: qHTS assay to test for compound auto fluorescence at 535 nm (green) in HepG2 cells (AID 720675).
Assay [6] in a line: qHTS assay to test for compound auto fluorescence at 460 nm (blue) in HEK293 cells (AID 720678). Note: potency is the fitted concentration of half-maximal effect. An outline of the steps:
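HEK293 cells (2,000/well, medium with 10% dialyzed FBS) attached 4-5 hr, then exposed to compound overnight at 37C, 5% CO2. Blue fluorescence read at 405/460 nm, with triamterene as reference fluorophore.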

Assay [7] can be described thus: qHTS assay to test for compound auto fluorescence at 590 nm (red) in HEK293 cells (AID 720679). An outline of the steps: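 HEK293 cells (2,000/well, 10% dialyzed FBS) attached 4-5 hr, then dosed with compound or DMSO and incubated overnight at 37C, 5% CO2. Red fluorescence read at 540/590 nm, Rose Bengal sodium as reference fluorophore.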
The nature of assay [8]: qHTS assay to test for compound auto fluorescence at 535 nm (green) in HEK293 cells (AID 720680).
The nature of assay [9]: qHTS assay to test for compound auto fluorescence at 460 nm (blue) in HEK293 cell free culture (AID 720681). Note: potency is the fitted concentration of half-maximal effect. An outline of the steps:
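Compounds were added to cell-free DMEM with 10% FBS and fluorescence read directly. The blue channel used 405 nm excitation and 460 nm emission, with triamterene as the reference fluorophore.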

Assay [10] can be described thus: qHTS assay to test for compound auto fluorescence at 535 nm (green) in HEK293 cell free culture (AID 720682). The gist of the method:
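Green-label autofluorescence (485 nm excitation, 535 nm emission) measured on compound added to cell-free culture medium (DMEM, 10% FBS). Output is expressed relative to fluorescein.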

Assay [11] can be described thus: qHTS assay to test for compound auto fluorescence at 590 nm (red) in HEK293 cell free culture (AID 720683). The gist of the method:
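Cell-free wells of DMEM with 10% FBS received compound, and intrinsic fluorescence was read at excitation/emission 540/590 nm. Values expressed as equivalence to Rose Bengal sodium.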

Assay [12] is described as follows: qHTS assay to test for compound auto fluorescence at 590 nm (red) in HepG2 cell free culture (AID 720684). An outline of the steps:
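Compound was pinned into wells holding MEM with 10% FBS and no cells, and red fluorescence was read at Ex/Em 540/590 nm. Signal is expressed as auto fluorescence equivalency relative to Rose Bengal sodium.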

The nature of assay [13]: qHTS assay to test for compound auto fluorescence at 535 nm (green) in HepG2 cell free culture (AID 720686).
Assay [14] is described as follows: qHTS assay to test for compound auto fluorescence at 460 nm (blue) in HepG2 cells (AID 720687). Note: potency is the fitted concentration of half-maximal effect. An outline of the steps: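 HepG2 cells in MEM with 10% FBS, attached overnight at 37 C, were exposed to compound or DMSO for 1 hr at 37 C, 5% CO2. Blue fluorescence was read at 405/460 nm, with triamterene as reference fluorophore.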
The target of assay [15] is Glucocorticoid receptor (Homo sapiens) (UniProt P04150). As to the kind of experiment: qHTS assay to identify small molecule agonists of the glucocorticoid receptor (GR) signaling pathway (AID 720691; active = well fitted activation curve with a large enough effect in the signal ratio in the repeat runs, not every such curve was filed as active; the % refers to the signal ratio). An outline of the steps:
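Fluorescence intensity from LiveBLAzer B/G FRET substrate (2 h, room temperature) reports beta-lactamase expression driven by the glucocorticoid response element in GR-bla HeLa cells after 18 h compound exposure at 37 C.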

Assay [16] shares this target. As to the kind of experiment: qHTS assay to identify small molecule antagonists of the glucocorticoid receptor (GR) signaling pathway (AID 720692; active = well fitted inhibition curve with a large enough effect in the signal ratio in the repeat runs, not every such curve was filed as active; the % refers to the signal ratio). An outline of the steps:
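HeLa GR-bla cells; cmpd + dex 5 nM final, 18 h 37 C; LiveBLAzer B/G FRET substrate 2 h RT; fluorescence intensity read. Antagonist mode, qHTS.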

A short description of assay [17]: qHTS assay for small molecule disruptors of the mitochondrial membrane potential (AID 720635). Note: potency is the fitted concentration of half-maximal effect. The gist of the method:
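HepG2 cells exposed to compound 1 hr at 37C, then Mito-MPS dye 30 min. Ratio read of aggregate (540/590 nm) versus monomer (490/535 nm) fluorescence.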

The nature of assay [18]: qHTS assay to test for compound auto fluorescence at 460 nm (blue) in HepG2 cell free culture (AID 720685). Note: potency is the fitted concentration of half-maximal effect. An outline of the steps: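 Compound (23 nL) or DMSO pinned into cell-free MEM with 10% FBS; blue fluorescence read at 405/460 nm excitation/emission, expressed as auto-fluorescence equivalency to triamterene.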

Each structure is given as a SMILES string. “And” between values parts separate entries of the source, which are not always exact repeats. Identical values can stand only once. A number with no mark means an inactive call. Results filed as inconclusive are left out. The source made the active and inactive calls. Unless noted, calls come from the whole dose curve; as a rule, active = well fitted curve in the direction sought with a large enough effect in the repeat runs; inconclusive = weak or mixed curves; inactive = no such curve, though single readings can be large; an effect the other way counts as inactive or inconclusive.
Tags give direction and shape of the fitted curve or compound fluorescence and quenching.

Glucocorticoid receptor (Homo sapiens), sequence (P04150 whole entry, looked up): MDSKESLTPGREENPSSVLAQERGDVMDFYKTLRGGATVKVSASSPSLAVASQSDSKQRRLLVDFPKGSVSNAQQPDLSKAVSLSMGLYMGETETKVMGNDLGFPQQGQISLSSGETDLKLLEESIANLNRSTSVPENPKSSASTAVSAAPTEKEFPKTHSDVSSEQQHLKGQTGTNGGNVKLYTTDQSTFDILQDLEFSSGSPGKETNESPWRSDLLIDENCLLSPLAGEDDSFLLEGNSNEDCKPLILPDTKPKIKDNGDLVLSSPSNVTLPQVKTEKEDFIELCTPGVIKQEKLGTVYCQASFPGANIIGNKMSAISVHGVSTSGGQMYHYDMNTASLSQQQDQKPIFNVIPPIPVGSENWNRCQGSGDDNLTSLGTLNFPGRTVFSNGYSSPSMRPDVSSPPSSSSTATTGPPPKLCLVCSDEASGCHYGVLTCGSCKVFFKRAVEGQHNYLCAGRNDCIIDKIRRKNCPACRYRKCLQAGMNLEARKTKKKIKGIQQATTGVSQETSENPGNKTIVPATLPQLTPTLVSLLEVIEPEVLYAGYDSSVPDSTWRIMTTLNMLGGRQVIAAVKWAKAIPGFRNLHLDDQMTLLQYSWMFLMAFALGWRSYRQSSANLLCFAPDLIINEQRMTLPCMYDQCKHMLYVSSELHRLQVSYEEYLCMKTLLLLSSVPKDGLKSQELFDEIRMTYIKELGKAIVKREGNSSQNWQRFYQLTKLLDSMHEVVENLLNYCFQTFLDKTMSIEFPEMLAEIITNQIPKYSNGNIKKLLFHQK

Take `O=C(CBr)c1ccc(O)cc1`: the Potency result in [1], in assay [2], in [3], in assay [6], in [9] and in assay [14] was “inactive” each time. Besides, the Potency entry in [15] and in assay [16] was “inactive” in each case. Besides, the result in assay [4], in [5], in assay [7], in assay [8], in assay [10] and in assay [11] was inactive. The molecule was called inactive in [12] and in [13].

`Oc1ccc2ccc3cccc4ccc1c2c34`: the Potency entry in [1], in assay [2] and in assay [15] was “inactive” each time. Further, the Potency in assay [17] was 2.73 µM (active); in assay [6], 35.5 µM [fluorescent] (active); in assay [9] it was 44.7 µM (active); in assay [18], 39.8 µM [fluorescent] (active); in assay [14], 35.5 µM [fluorescent] (active). In addition, the outcome in assay [4], in [5], in assay [7], in assay [8], in assay [10] and in assay [11] was inactive. For the same molecule, the outcome in [12] and in assay [13] was inactive.

As for `CCCCCCCCCCCCCCCCCCn1cc[n+](C)c1`, the Potency entry in assay [1], in assay [2], in assay [6], in assay [9], in [14] and in assay [15] was “inactive” in each case. Also, the Potency in assay [17] is 9.63 µM (active). For the same molecule, the call in assay [4], in assay [5], in [7], in assay [8], in assay [10] and in [11] was inactive. Also, the molecule was classed as inactive in [12] and in assay [13].

Turning to `CC1(C)C(/C=C(\Cl)C(F)(F)F)C1C(=O)OC(C#N)c1cccc(Oc2ccccc2)c1` (configuration not stated), the Potency entry in [1], in assay [2], in [6], in assay [9], in [18] and in [14] was “inactive” in each case. In assay [17], the Potency was 34.9 µM (active). Besides, the outcome in [4], in assay [5], in assay [7], in assay [8], in [10] and in [11] was inactive. The call in assay [12] and in [13] was inactive.

For the molecule `ClC1=C(Cl)C2(Cl)C3C(Cl)C=CC3C1(Cl)C2(Cl)Cl` (configuration not stated), the Potency entry in [1], in assay [2], in assay [3], in assay [6], in [9] and in assay [18] was “inactive” throughout. Further, the Potency entry in [14] was “inactive”. Also, the Potency in assay [17] is 27.4 µM (active) and 54.5 µM (active). The molecule was called inactive in [4], in assay [5], in [7], in assay [8], in assay [11] and in [12]. The outcome in assay [13] was inactive.

`Oc1ccc(C2(c3ccc(O)cc3)CCCCC2)cc1`: the Potency entry in [1], in assay [2], in [3], in assay [9], in assay [18] and in [14] was “inactive” throughout. Further, the Potency in assay [17] is 16.3 µM (active). For the same molecule, the molecule was classed as inactive in assay [4], in assay [5], in assay [7], in assay [8], in [10] and in assay [11]. Moreover, the call in [12] and in assay [13] was inactive.

Take `CCOc1cc(C(C)(C)C)ccc1C1COC(c2c(F)cccc2F)=N1` (configuration not stated): the Potency result in assay [1], in assay [2], in [6], in [18] and in [14] was “inactive” throughout. The Potency in [3] was 29.5 µM (active); in assay [17] it was 16.6 µM (active). Besides, the outcome in assay [4], in assay [5], in assay [7], in [8], in [10] and in [11] was inactive. Moreover, the molecule was called inactive in assay [12] and in assay [13].

Source of the values: PubChem BioAssay (Tox21).
